Measurements published in PubChem BioAssay (EPA / NIEHS).
Active and inactive are the calls of the source. Rule for the calls: active = hit-call score of the fitted dose curve at least 0.9, where 1 is the maximum; inactive = score below 0.9.

Test: APR_HepG2_CellLoss_72hr: Apredica 72-hour HepG2 Assay for Cell Loss (AID 2282915)
Conditions: high-content imaging
Experimental: APR_HepG2_72hr is a cell-based, multiplexed-readout assay that uses HepG2, a human liver cell line, with measurements taken at 72 hours after chemical dosing in a 384-well plate.APR_HepG2_CellLoss_72hr is one of 10 assay component(s) measured or calculated from the APR_HepG2_72hr assay. It is designed to make measurements of cell number, a form of viability reporter, as detected with fluorescence intensity signals by HCS Fluorescent Imaging technology.Data from the assay component APR_HepG2_CellLoss_72hr was analyzed into 1 assay endpoint. This assay endpoint, APR_HepG2_CellLoss_72hr, was analyzed with bidirectional fitting relative to DMSO as the negative control and baseline of activity. Using a type of viability reporter, measures of all nuclear dna for gain or loss-of-signal activity can be used to understand the viability at the cellular-level. Furthermore, this assay endpoint can be referred to as a secondary readout, because this assay has produced multiple assay endpoints where this one serves a viability function. To generalize the intended target to other relatable targets, this assay endpoint is annotated to the cell cycle intended target family, where the subfamily is proliferation.
Cells were treated with dimethyl sulfoxide (DMSO) as a solvent control at a final concentration of 0.5% v/v or with compounds in DMSO with a resulting final DMSO concentration of 0.5% v/v. Compound treatment was done at concentrations of 0.39, 0.78, 1.56, 3.12, 6.24, 12.5, 25, 50, 100, and 200 uM in duplicate on each plate. Cells were treated with compounds for 1, 24, or 72 hr. Carbonyl […] m-chloro-phenylhydrazone (CCCP) and taxol were used as positive controls for mitochondrial function and cytoskeletal stability, respectively; DMSO served as the negative control for this experiment. Cells were fixed by the direct addition of 50 uL formaldehyde in Hank's Balanced Salt Solution (HBSS) to a final concentration of 3.7%. After incubation in the fixation medium for 30 min at room temperature (293-298 K), cells were rinsed twice with HBSS and treated with cell permeabilization buffer (16 uL of 0.5% Triton X-100) for 10 min at room temperature (293-298 K) before labeling. For mitochondrial membrane potential and mitochondrial measurements, pre-fixed cells were incubated with 50 uL of MitoTracker Red CMXRos (Invitrogen) at a concentration of 250 nM for 30 min before fixation. In the remaining cases, post-fixed cells were labeled by incubation with a multiplexed mixture of primary antibodies in HBSS for 60 min at room temperature (293-298 K) to detect immunoreactivity of c-Jun (1:500), phospho-histone H3 (1:100), phospho-histone H2A.x (1:200), p53 (1:400), alpha-tubulin (1:200) and Hoechst 33342 (2 ug/mL). Cells were labeled for multiplexed imaging on two separate plates: a) Hoechst 33342, MitoTracker Red, phospho-histone H3, and alpha-tubulin, and b) Hoechst 33342, phospho-histone H2A.x, and c-Jun. A final rinse with HBSS (50 uL) was performed before analysis. The primary and secondary antibodies for the proteins were phospho-histone H3 (rabbit anti-phospho-histone H3 and FITC-donkey anti-rabbit IgG), phospho-histone H2A.x (mouse anti-phospho-histone H2A.x and FITC-donkey anti-mouse IgG), c-Jun (rabbit anti-phospho-c-Jun and Cy3-donkey anti-rabbit IgG), p53 (sheep anti-p53 and Cy5-donkey anti-sheep IgG), alpha-tubulin (mouse anti-alpha-tubulin and Cy5-donkey anti-mouse IgG). These antibodies are available as the CellCiphr HepG2 assay kit (Millipore).Digital images of each well were captured using a Cellomics ArrayScan VTI (Thermo Scientific Cellomics) (0.8 NA objective, 0.63x optical coupler, and XF-93 filter set) at 20x magnification. The images were acquired using the autofocus feature of the ArrayScan instrument, which entails the following steps. First, the camera focuses on channel 1 (Hoechst 33342), where nuclei are identified. Second, a Z offset of 1 um is used for capturing mitochondria (MitoTracker Red). […]

Which outcome does the source give for `CCc1cccc(CC)c1N` here?
Its outcome is “inactive”.

With `COc1cc2c(c(OC)c1OC)-c1ccc(OC)c(=O)cc1[C@@H](NC(C)=O)CC2` as the compound, how does the AC50 read?
The AC50 was 0.0536 µM (active).

For `c1ccc2c(c1)-c1cccc3c1c-2cc1ccccc13`, which AC50 is on record?
The AC50 was 7.58 µM (active).

Which AC50 does the source give for `c1ccc(C(O[C@@H]2CCCN(CCc3ccc4c(c3)OCO4)C2)c2ccccc2)cc1` here?
Its AC50 is 98.3 µM (active).

With `C=CCc1cc(S(=O)(=O)c2ccc(O)c(CC=C)c2)ccc1O` as the compound, how does the AC50 read?
The AC50 was 73.2 µM (active).

For `Cc1nc(-c2ccccn2)ncc1C(=O)Nn1cc(C)c2cc(F)ccc21`, which AC50 is on record?
The AC50 was 55.3 µM (active).

With `CC(C)CC(C)O` (stereo not given) as the compound, how does the outcome read?
Its outcome is “inactive”.

Which AC50 does the source give for `O=C(NO)C1(NS(=O)(=O)c2ccc(Oc3ccc(F)cc3)cc2)CCOCC1` here?
The AC50 was 65.4 µM (active).

For `OC[C@H]1O[C@@](CO)(O[C@H]2O[C@H](CO)[C@@H](O)[C@H](O)[C@H]2O)[C@@H](O)[C@@H]1O`, which outcome is on record?
The outcome was “inactive”.

With `CCCCOC(=O)c1ccccc1` as the compound, how does the outcome read?
Its outcome is “inactive”.

With `CCCCCCCCCC` as the compound, how does the outcome read?
Its outcome is “inactive”.

With `CCCCCCCCCCCCCCO` as the compound, how does the AC50 read?
The AC50 was 106 µM (active).

For `CCCCCCCCCCCCCCCCOS(=O)(=O)O`, which outcome is on record?
The outcome was “inactive”.

Which outcome does the source give for `CCCCCCCC/C=C\CCCCCCCC(=O)OC[C@@H](O)[C@H]1OC[C@H](O)[C@H]1O` here?
Its outcome is “inactive”.

Which AC50 does the source give for `Cc1nccn1-c1ccc(Sc2cccc(C3(C(N)=O)CCOCC3)c2)cc1` here?
Its AC50 is 17.4 µM (active).

For `CCCCC(CC)C(=O)OCCOCCOCCOC(=O)C(CC)CCCC` (stereo not given), which AC50 is on record?
The AC50 was 89.8 µM (active).

For `CCOc1ccc2[nH]cc(C(=O)NCc3ccccc3)c(=O)c2n1`, which AC50 is on record?
The AC50 was 106 µM (active).

Which outcome does the source give for `CC(C)c1nnc2ccc(-c3ocnc3-c3cc(F)ccc3F)cn12` here?
The outcome was “inactive”.

With `O=C(O)c1cccc(C[C@@H]2COc3ccc(OCc4nc5cc(F)ccc5s4)cc3[C@@H]2O)c1` as the compound, how does the AC50 read?
The AC50 was 63.7 µM (active).

For `CCOC(N)=O`, which outcome is on record?
Its outcome is “inactive”.

For `Cc1ccc(S(=O)(=O)NC(=O)NN2CCCCCC2)cc1`, which outcome is on record?
The outcome was “inactive”.

With `C[C@]12C=CC(=O)C=C1CC[C@H]1[C@@H]3C[C@@H](O)[C@](O)(C(=O)CO)[C@@]3(C)C[C@H](O)[C@@]12F` as the compound, how does the outcome read?
The outcome was “inactive”.

Which outcome does the source give for `Cn1c(=O)c2[nH]cnc2n(C)c1=O` here?
Its outcome is “inactive”.

With `CC1(C)C(=O)N(Cl)C(=O)N1Cl` as the compound, how does the outcome read?
The outcome was “inactive”.

With `OCC(CO)(CO)CO` as the compound, how does the outcome read?
The outcome was “inactive”.

Which outcome does the source give for `c1ccc2ncccc2c1` here?
The outcome was “inactive”.

For `CCc1ccc(O)c(C(C)(C)C)c1`, which AC50 is on record?
Its AC50 is 80.7 µM (active).

With `O=C(O)c1ccc2c(c1)nc(C(=O)NC1CCN(C3CC3)CC1)n2Cc1cc(-c2ccc(Cl)s2)on1` as the compound, how does the outcome read?
Its outcome is “inactive”.

With `NC(N)=O` as the compound, how does the outcome read?
The outcome was “inactive”.

For `COCc1nnc(-c2ccc[n+]([O-])c2)n1-c1c(Cl)c(Cl)cc2[nH]c(=O)c(=O)[nH]c12`, which outcome is on record?
The outcome was “inactive”.

Which outcome does the source give for `OC(Cn1cncn1)(Cn1cncn1)c1ccc(F)cc1F` here?
The outcome was “inactive”.

Which outcome does the source give for `NC(=O)N(O)[C@@H]1COc2cc(OCc3ccccc3)ccc21` here?
The outcome was “inactive”.

Which AC50 does the source give for `Nc1ccn([C@@H]2O[C@H](CO)[C@@H](O)[C@@H]2O)c(=O)n1` here?
Its AC50 is 0.0391 µM (active).

For `O=S(=O)(O)c1ccc(N=Nc2c(O)ccc3cc(S(=O)(=O)O)ccc23)cc1`, which outcome is on record?
The outcome was “inactive”.

With `CCCc1ccccc1` as the compound, how does the outcome read?
The outcome was “inactive”.

With `NC(=O)NN=Cc1ccc([N+](=O)[O-])o1` as the compound, how does the AC50 read?
The AC50 was 67.8 µM (active).

For `CC[C@H](C)C(=O)O[C@H]1C[C@H](O)C=C2C=C[C@H](C)[C@H](CC[C@@H](O)C[C@@H](O)CC(=O)O)[C@H]21`, which outcome is on record?
The outcome was “inactive”.

Which outcome does the source give for `O=c1[nH]cnc2c1ncn2[C@H]1CC[C@@H](CO)O1` here?
Its outcome is “inactive”.

Which outcome does the source give for `C=CN1CCCC1=O` here?
The outcome was “inactive”.

For `OCCNCCO`, which outcome is on record?
Its outcome is “inactive”.
